Values without a mark were called inactive. Records with an inconclusive call do not appear. Entries that show only a call come without a potency. The source made the active and inactive calls. Unless noted, the call rests on the fitted dose curve.
How the values were obtained:
[1] = Nuclear factor erythroid 2-related factor 2/antioxidant responsive element (Nrf2/ARE) small molecule agonists: qHTS cell viability counter screen in human keratinocytes (AID 1919968; active means well fitted curve in the direction sought with a large enough effect in the repeat runs; an effect the other way counts as inactive or inconclusive; further: nearly all actives have a fitted effect of over 55% in size)
Outline: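 Cells of the KeratinoSens line were plated at 1,500 per well and left for 5 h before compound transfer from DMSO stocks. After a 23 h incubation (37 C, 5% CO2), CellTiter-Fluor was added. Signal was taken as fluorescence intensity 1 h later.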

[2] = Nuclear factor erythroid 2-related factor 2/antioxidant responsive element (Nrf2/ARE) small molecule agonists: luciferase reporter gene qHTS assay in human keratinocytes (AID 1919969); further: nearly all actives have a fitted effect of over 35% in size; further: potency means the concentration at half of the fitted maximal effect
[3] = target: Gonadotropin-releasing hormone receptor (Homo sapiens) (UniProt P30968); test: Human gonadotropin-releasing hormone receptor (GnRHR) small molecule agonists, calcium flux assay in GnRHR-HEK293 cells (AID 1920063); further: nearly all actives have a fitted effect of over 35% in size; further: potency means the concentration at half of the fitted maximal effect
Sequence of Gonadotropin-releasing hormone receptor (Homo sapiens) (P30968 whole entry, looked up): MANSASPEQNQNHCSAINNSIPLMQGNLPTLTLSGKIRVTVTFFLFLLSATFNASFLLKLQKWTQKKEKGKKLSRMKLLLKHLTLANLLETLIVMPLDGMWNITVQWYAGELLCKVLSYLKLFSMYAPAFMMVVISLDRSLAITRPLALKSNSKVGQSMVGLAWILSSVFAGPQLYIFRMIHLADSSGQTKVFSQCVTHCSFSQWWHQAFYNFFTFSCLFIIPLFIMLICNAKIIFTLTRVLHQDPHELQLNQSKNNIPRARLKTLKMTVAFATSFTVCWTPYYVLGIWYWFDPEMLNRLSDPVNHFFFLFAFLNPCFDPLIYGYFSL
Outline: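 Compounds dissolved in DMSO are pin-transferred onto dye-loaded GnRHR-HEK293 cells, which were seeded 18 h before at 37 C/5% CO2. Calcium signal is read as fluorescence intensity at 1 s intervals for 3 min.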

[4] = target: KiSS-1 receptor (Homo sapiens) (UniProt Q969F8); test: Human kisspeptin (KISS1R) small molecule agonists, calcium flux assay in KISS1R-HEK293 cells (AID 1920064; active means well fitted curve in the direction sought with a large enough effect in the repeat runs; an effect the other way counts as inactive or inconclusive)
Sequence of KiSS-1 receptor (Homo sapiens) (Q969F8 whole entry, looked up): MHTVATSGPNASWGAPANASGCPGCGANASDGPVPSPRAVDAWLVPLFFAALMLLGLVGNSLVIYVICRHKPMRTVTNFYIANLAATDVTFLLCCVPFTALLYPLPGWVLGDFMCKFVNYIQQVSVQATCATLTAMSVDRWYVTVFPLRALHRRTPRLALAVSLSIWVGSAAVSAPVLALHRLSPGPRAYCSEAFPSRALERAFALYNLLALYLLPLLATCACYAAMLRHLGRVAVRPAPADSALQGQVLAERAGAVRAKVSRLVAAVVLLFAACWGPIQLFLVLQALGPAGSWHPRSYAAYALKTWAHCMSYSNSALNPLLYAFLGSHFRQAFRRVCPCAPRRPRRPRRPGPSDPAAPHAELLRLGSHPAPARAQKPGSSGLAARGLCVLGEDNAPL
Outline: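 Cell line: HEK293, stable human KISS1R. Dye loading 1 h at 37 C after 18 h culture. Read: kinetic fluorescence, 480/540 nm, 3 min at 1 s intervals.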

[5] = G protein-coupled receptor (GPCR) small molecule agonists, calcium flux assay: HEK293 wild type cell line counter screen (AID 1920065)
Outline: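 Tox21 10K compounds, 15 concentrations each in triplicate, pin-transferred in DMSO onto dye-loaded cells; kinetic read at 480/540 nm for 3 min, 1 s intervals.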

[6] = p53 small molecule agonists, cell-based qHTS assay with human liver microsomes (AID 1963577);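 further: p53 response element beta-lactamase reporter cells with liver microsomes plus NADPH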
Outline: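 In this qHTS, p53 response-element beta-lactamase cells receive test compound together with a microsome/NADPH activating system (0.5 mg/mL final each) and are incubated 16 h at 37 C before LiveBLAzer fluorescence detection.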

[7] = p53 small molecule agonists, cell-based qHTS assay with rat liver microsomes (AID 1963578)
Outline: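 Agonist mode in p53RE-bla reporter cells, with compounds co-incubated 16 h at 37 C alongside 0.5 mg/mL rat liver microsomes and 0.5 mg/mL NADPH (final), followed by a 2 h LiveBLAzer detection step.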

[8] = p53 small molecule agonists, cell-based qHTS assay with human liver microsomes: qHTS cell viability counter screen (AID 1963579); further: nearly all actives have a fitted effect of over 45% in size
Outline: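 Metabolically activated exposure: compounds, human liver microsomes and NADPH (0.5 mg/mL final apiece) were added to p53RE-bla cells seeded 5 h earlier, left 16 h at 37 C, and then assessed for viability by CellTiter-Glo luminescence.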

[9] = p53 small molecule agonists, cell-based qHTS assay with rat liver microsomes: qHTS cell viability counter screen (AID 1963580); further: nearly all actives have a fitted effect of over 45% in size
Outline: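 Counter screen for cytotoxicity under metabolic activation: rat liver microsomes and NADPH, 0.5 mg/mL final each, added with compounds to p53RE-bla HCT-116 cells; 16 h at 37 C, then ATP luminescence read.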

[10] = p53 small molecule agonists, cell-based qHTS assay: qHTS cell viability counter screen (AID 1963581); further: nearly all actives have a fitted effect of over 45% in size
Outline: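 ATP content measured by luminescence in HCT-116 p53RE-bla cells treated 16 h at 37 C, same wells as the reporter screen.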

[11] = p53 small molecule agonists, cell-based qHTS assay (AID 1963582; active means well fitted activation curve with a large enough effect in the signal ratio in the repeat runs, not every such curve was filed as active; the % refers to the signal ratio)
Outline: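 16 h compound exposure (37 C) of p53 response element–bla cells, preceded by 5 h recovery at 37 C/5% CO2; read-out via LiveBLAzer B/G FRET substrate, 2 h RT, fluorescence intensity.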

[12] = target: 5-hydroxytryptamine receptor 2A (Homo sapiens) (UniProt P28223); test: 5-hydroxytryptamine receptor 2A (HTR2A) small molecule antagonists, cell-based qHTS assay (AID 1963586); further: nearly all actives have a fitted effect of over 45% in size
Sequence of 5-hydroxytryptamine receptor 2A (Homo sapiens) (P28223 whole entry, looked up): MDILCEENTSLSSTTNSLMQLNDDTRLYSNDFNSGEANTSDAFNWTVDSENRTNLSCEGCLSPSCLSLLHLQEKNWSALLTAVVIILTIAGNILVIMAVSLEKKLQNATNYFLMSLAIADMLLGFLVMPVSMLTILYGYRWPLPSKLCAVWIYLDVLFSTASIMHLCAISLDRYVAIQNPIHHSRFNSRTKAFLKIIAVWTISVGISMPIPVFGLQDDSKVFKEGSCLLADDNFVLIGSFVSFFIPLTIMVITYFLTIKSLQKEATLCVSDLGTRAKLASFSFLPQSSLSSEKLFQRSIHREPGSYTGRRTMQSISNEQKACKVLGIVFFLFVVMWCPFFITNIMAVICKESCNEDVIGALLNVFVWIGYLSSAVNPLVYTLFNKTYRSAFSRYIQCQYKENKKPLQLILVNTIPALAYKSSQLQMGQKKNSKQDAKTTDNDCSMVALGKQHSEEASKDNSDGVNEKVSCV
Outline: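 CHO cells stably expressing human HTR2A were plated for 18 h at 37 C, then loaded with calcium dye for 1 h. Compounds were preincubated 5 min at room temperature before DOI (4 nM solution) was added. Kinetic fluorescence was read for 3 min.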

[13] = target: 5-hydroxytryptamine receptor 2A (Homo sapiens) (UniProt P28223); test: 5-hydroxytryptamine receptor 2A (HTR2A) small molecule agonists, cell-based qHTS assay (AID 1963587); further: nearly all actives have a fitted effect of over 30% in size
Outline: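 HTR2A-CHO cells, plated 18 h at 37 C/5% CO2, dye-loaded 1 h at 37 C; compounds in DMSO added by pin tool (agonist mode). Intracellular calcium flux read as kinetic fluorescence on FDSS over 2 min at 1 s intervals.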

[14] = target: Muscarinic acetylcholine receptor M1 (Homo sapiens) (UniProt P11229); test: Cholinergic receptor muscarinic 1 (CHRM1) small molecule antagonists, cell-based qHTS assay (AID 1963588); further: nearly all actives have a fitted effect of over 40% in size; further: potency means the concentration at half of the fitted maximal effect
Sequence of Muscarinic acetylcholine receptor M1 (Homo sapiens) (P11229 whole entry, looked up): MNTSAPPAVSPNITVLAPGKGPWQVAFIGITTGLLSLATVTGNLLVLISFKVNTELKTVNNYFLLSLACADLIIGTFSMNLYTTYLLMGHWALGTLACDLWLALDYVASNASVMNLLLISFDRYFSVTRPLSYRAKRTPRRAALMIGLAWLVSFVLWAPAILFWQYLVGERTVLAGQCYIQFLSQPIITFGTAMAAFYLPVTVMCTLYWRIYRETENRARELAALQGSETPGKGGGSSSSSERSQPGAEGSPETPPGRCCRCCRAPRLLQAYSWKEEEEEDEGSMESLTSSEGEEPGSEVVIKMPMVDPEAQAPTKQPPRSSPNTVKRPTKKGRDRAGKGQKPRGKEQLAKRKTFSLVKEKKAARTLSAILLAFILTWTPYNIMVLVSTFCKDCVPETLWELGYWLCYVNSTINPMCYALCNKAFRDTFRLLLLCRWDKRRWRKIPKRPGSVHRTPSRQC
Outline: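 Compounds were tested at 15 concentrations in three independent runs. Dye-loaded CHRM1-CHO cells were exposed 5 min at room temperature before stimulation by acetylcholine added at 50nM. Intracellular calcium was read kinetically on FDSS for 3 min.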

[15] = target: Muscarinic acetylcholine receptor M1 (Homo sapiens) (UniProt P11229); test: Cholinergic receptor muscarinic 1 (CHRM1) small molecule agonists, cell-based qHTS assay (AID 1963589); further: nearly all actives have a fitted effect of over 35% in size
Outline: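 Homogeneous fluorescence calcium flux, agonist mode. Human M1-expressing CHO cells; compound dosed at 15 concentrations, three independent runs; signal sampled every 1 sec.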

[16] = target: D(2) dopamine receptor (Homo sapiens) (UniProt P14416); test: Dopamine D2 receptor (DRD2) small molecule agonists, cell-based qHTS assay (AID 1963594); further: nearly all actives have a fitted effect of over 35% in size; further: potency means the concentration at half of the fitted maximal effect
Sequence of D(2) dopamine receptor (Homo sapiens) (P14416 whole entry, looked up): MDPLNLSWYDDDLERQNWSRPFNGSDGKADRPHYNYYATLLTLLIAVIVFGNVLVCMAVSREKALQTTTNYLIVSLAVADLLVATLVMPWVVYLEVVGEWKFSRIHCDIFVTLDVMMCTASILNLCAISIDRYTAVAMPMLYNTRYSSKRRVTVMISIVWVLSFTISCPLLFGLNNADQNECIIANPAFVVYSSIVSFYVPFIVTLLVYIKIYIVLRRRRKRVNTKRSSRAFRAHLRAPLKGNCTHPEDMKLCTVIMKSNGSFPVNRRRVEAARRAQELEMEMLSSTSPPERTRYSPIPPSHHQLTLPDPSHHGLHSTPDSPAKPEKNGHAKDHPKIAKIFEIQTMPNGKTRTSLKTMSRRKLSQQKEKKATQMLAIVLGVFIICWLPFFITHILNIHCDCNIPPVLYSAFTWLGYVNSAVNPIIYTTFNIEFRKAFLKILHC
Outline: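 HEK293 cells stably expressing DRD2 were cultured 24 h at 37 C, then given Ro20-1724 (0.1 mM final) and compounds for 10 min at room temperature. NKH477 (200nM) was then added for 30 min. cAMP was read by HTRF.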

[17] = target: D(2) dopamine receptor (Homo sapiens) (UniProt P14416); test: Dopamine D2 receptor (DRD2) small molecule antagonists, cell-based qHTS assay (AID 1963595; active means well fitted inhibition curve with a large enough effect in the signal ratio in the repeat runs, with a control signal flat; the % refers to the signal ratio; further: potency means the concentration at half of the fitted maximal effect)
Outline: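 HEK293 cells stably expressing DRD2 were preincubated with 0.1 mM Ro20-1724, then with compound for 10 min at room temperature. Cells were stimulated with 200 nM NKH477 plus 12 nM quinpirole for 30 min, and cAMP was read by HTRF.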

[18] = target: Beta-2 adrenergic receptor (Homo sapiens) (UniProt P07550); test: Adrenergic beta2 receptor (ADRB2) small molecule antagonists, cell-based qHTS assay (AID 1963592); further: nearly all actives have a fitted effect of over 50% in size; further: potency means the concentration at half of the fitted maximal effect
Sequence of Beta-2 adrenergic receptor (Homo sapiens) (P07550 whole entry, looked up): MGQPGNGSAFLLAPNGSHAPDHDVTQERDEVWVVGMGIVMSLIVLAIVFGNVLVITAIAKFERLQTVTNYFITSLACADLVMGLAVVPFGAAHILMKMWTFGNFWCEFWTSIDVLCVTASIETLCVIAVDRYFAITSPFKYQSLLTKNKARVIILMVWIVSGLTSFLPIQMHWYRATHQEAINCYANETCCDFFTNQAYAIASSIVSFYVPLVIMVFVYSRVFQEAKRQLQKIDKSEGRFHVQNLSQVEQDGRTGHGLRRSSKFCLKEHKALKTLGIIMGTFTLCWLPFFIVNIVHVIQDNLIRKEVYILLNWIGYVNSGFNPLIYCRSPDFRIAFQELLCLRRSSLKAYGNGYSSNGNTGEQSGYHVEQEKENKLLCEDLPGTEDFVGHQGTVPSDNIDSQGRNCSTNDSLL
Outline: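 Assay format: CHO-ADRB2 cells, 18-20hr seeding at 37C/5% CO2, then compound plus 1nM isoproterenol agonist mix for 0.5hr RT. Homogeneous time-resolved fluorescence cAMP detection after 1hr, expressed as 665/615 nm ratio.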

[19] = cAMP Responsive Elements (CRE) small molecule agonists, cell-based qHTS assay (AID 1963590)
Outline: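 HEK 293T cells stably bearing CRE-bla were plated at 2,000 cells per well and rested 18 h. Compounds, positive controls or DMSO were added for 3 h at 37 C. LiveBLAzer B/G substrate was then loaded for 2 h at room temperature.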

[20] = cAMP Responsive Elements (CRE) small molecule antagonists, cell-based qHTS assay (AID 1963591; active means well fitted inhibition curve with a large enough effect in the signal ratio in the repeat runs, not every such curve was filed as active; the % refers to the signal ratio)
Outline: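 First, CRE-bla HEK293T cells settled 18 h at 37 C. Next, compound and 0.25 uM final NKH477 were applied for 3 h. Last, LiveBLAzer B/G substrate was loaded for 2 h at room temperature.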

SMILES | Potency [1] | Potency [2] | Potency [3] | outcome [4] | outcome [5] | Potency [6] | Potency [7] | Potency [8] | Potency [9] | Potency [10] | Potency [11] | Potency [12] | Potency [13] | Potency [14] | Potency [15] | Potency [16] | Potency [17] | Potency [18] | Potency [19] | Potency [20]
CCOC(=O)C1CC(=O)C(=C(O)C2CC2)C(=O)C1 (stereo not given) | inactive | inactive | inactive | inactive | inactive | inactive | inactive | inactive | inactive | inactive | inactive | inactive | inactive | inactive | inactive | inactive | inactive | – | – | –
O=C(O)CCCc1c[nH]c2ccccc12 | inactive | inactive | inactive | inactive | inactive | inactive | inactive | inactive | inactive | inactive | inactive | inactive | inactive | inactive | inactive | inactive | – | inactive | – | –
CC(=O)Nc1ccc(N)cc1 | inactive | inactive | inactive | inactive | inactive | inactive | inactive | inactive | inactive | inactive | inactive | inactive | inactive | inactive | – | inactive | – | inactive | inactive | inactive
C[C@H](N)C(=O)N[C@@H](C)C(=O)NC1[C@H]2CN(c3nc4c(cc3F)c(=O)c(C(=O)O)cn4-c3ccc(F)cc3F)C[C@@H]12 (stereo not given in full) | inactive | inactive | inactive | inactive | inactive | inactive | inactive | inactive | inactive | inactive | inactive | inactive | inactive | inactive | inactive | – | inactive | – | – | –
CCN1CCCC1CN (stereo not given) | inactive | inactive | inactive | inactive | inactive | inactive | inactive | inactive | inactive | inactive | inactive | inactive | inactive | inactive | – | inactive | inactive | inactive | inactive | –
O=C(O)c1cc(O)c2c(c1)C(=O)c1cccc(O)c1C2=O | inactive | inactive | inactive | inactive | inactive | inactive | inactive | inactive | inactive | inactive | inactive | inactive | inactive | inactive | inactive | inactive | inactive | inactive | – | –
CN(C)CCCCl | inactive | inactive | inactive | inactive | inactive | inactive | inactive | inactive | inactive | inactive | inactive | inactive | inactive | inactive | – | inactive | inactive | inactive | inactive | inactive
CC(=O)N/N=C/c1ccc([N+](=O)[O-])o1 | inactive | 33.5 µM (active) | inactive | inactive | inactive | inactive | inactive | inactive | inactive | inactive | inactive | inactive | inactive | 0.0326 µM (active) | – | inactive | inactive | – | inactive | –
COc1cc2c(cc1OC)CN(C(=O)[C@H](C)N[C@@H](CCc1ccccc1)C(=O)O)[C@H](C(=O)O)C2 | inactive | inactive | inactive | inactive | inactive | inactive | inactive | inactive | inactive | inactive | inactive | inactive | inactive | inactive | – | inactive | inactive | inactive | inactive | inactive
CC(C)OC(=O)c1cc2c(OCC(O)CNC(C)(C)C)cccc2[nH]1 (stereo not given) | inactive | inactive | inactive | inactive | inactive | inactive | inactive | inactive | inactive | inactive | inactive | inactive | inactive | inactive | – | 13.3 µM (active) | inactive | 0.0033 µM (active) | inactive | inactive
Cc1ccc(O)cn1 | inactive | inactive | inactive | inactive | inactive | inactive | inactive | inactive | inactive | inactive | inactive | inactive | inactive | inactive | – | inactive | inactive | inactive | inactive | inactive
CC1(C)CCC(C)(C)c2cc(NC(=O)c3ccc(C(=O)O)cc3)ccc21 | inactive | inactive | inactive | inactive | inactive | inactive | inactive | inactive | inactive | inactive | inactive | inactive | inactive | inactive | inactive | 1.06 µM (active) | inactive | inactive | – | –
O=C(O)c1cccc(C(=O)O)c1C(=O)O | inactive | inactive | inactive | inactive | inactive | inactive | inactive | inactive | inactive | inactive | inactive | inactive | inactive | inactive | – | inactive | inactive | inactive | inactive | –
CC[C@H](NC(C)C)[C@H](O)c1ccc(O)c2[nH]c(=O)ccc12 | inactive | inactive | 0.012 µM (active) | inactive | inactive | inactive | inactive | inactive | inactive | inactive | inactive | inactive | inactive | inactive | inactive | inactive | 0.0944 µM (active) | – | – | –
